Assay results: PubChem BioAssay (EPA / NIEHS)
Results filed as inconclusive are left out. The source made the active and inactive calls. Rule for the calls, unless noted: active = hit-call score of the fitted dose curve at least 0.9, where 1 is the maximum; inconclusive = response in the unintended direction; inactive = score below 0.9.

How the values were obtained:
[1] = TOX21_p53_BLA_p2_viability: Viability Assessment in the Tox21 HCT-116 p53 Agonism Beta-lactamase Assay, Phase 2 (AID 2283591);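 note: compound exposure lasted 16 h at 37 °C; actives lower the ATP signal meaning cytotoxicity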
Outline: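 HCT116 p53-bla cells, 4000/well, dosed after 5 h plating (217-fold dilution of DMSO stocks) and incubated 16 h at 37C. Viability taken as cellular ATP by CellTiter-Glo luminescence after 30 min RT; signal loss marks cytotoxicity.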

[2] = molecular target: Cellular tumor antigen p53 (Homo sapiens) (UniProt P04637); assay: TOX21_p53_BLA_p2_ratio: Tox21 HCT-116 p53 Agonism Beta-lactamase Assay, Ratio, Phase 2 (AID 2283592)
Sequence of Cellular tumor antigen p53 (Homo sapiens) (P04637 whole entry, looked up): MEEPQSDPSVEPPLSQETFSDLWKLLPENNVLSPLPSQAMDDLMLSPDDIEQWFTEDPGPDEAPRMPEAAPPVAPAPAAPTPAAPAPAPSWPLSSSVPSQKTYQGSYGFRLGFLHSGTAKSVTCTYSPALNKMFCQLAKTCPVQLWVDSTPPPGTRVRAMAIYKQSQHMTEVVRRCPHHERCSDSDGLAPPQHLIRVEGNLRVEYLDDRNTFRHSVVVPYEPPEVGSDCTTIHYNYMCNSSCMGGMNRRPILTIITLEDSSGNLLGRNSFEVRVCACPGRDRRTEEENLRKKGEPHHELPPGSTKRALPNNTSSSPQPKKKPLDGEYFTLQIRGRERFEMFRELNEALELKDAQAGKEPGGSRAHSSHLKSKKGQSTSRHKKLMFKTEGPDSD
Outline: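 Gain-of-signal p53 agonism was scored from the beta-lactamase FRET ratio (460/530 nm, 405 nm excitation) in HCT116 cells treated 16 h at 37C, 5% CO2, with DMSO serving as negative control and baseline.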

[3] = TOX21_p53_BLA_p3_viability: Viability Assessment in the Tox21 HCT-116 p53 Agonism Beta-lactamase Assay, Phase 3 (AID 2283593);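 note: cells exposed to compound for 16 h before reading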
Outline: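 HCT116 cells, 4000/well, dosed 5 h after plating by pin transfer (217-fold dilution from DMSO stock) and incubated 16 h at 37C, 5% CO2. Viability read as ATP luminescence with CellTiter-Glo after 30 min at room temperature.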

[4] = molecular target: Cellular tumor antigen p53 (Homo sapiens) (UniProt P04637); assay: TOX21_p53_BLA_p3_ratio: Tox21 HCT-116 p53 Agonism Beta-lactamase Assay, Ratio, Phase 3 (AID 2283596)
Outline: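 HCT116 p53-bla cells (4000/well) given compound in DMSO (217-fold dilution) after 5 h, incubated 16 h at 37C. CCF4-AM substrate 2 h at room temperature; 460/530 nm emission ratio, gain fitted against DMSO.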

[5] = TOX21_p53_BLA_p5_viability: Viability Assessment in the Tox21 HCT-116 p53 Agonism Beta-lactamase Assay, Phase 5 (AID 2283600)
Outline: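 After the 460/530 nm beta-lactamase measurement, the wells received an ATP-detection luciferase reagent; signal was read 30 min later at RT. Compound treatment lasted 16 h on cells pre-incubated 5 h post-seeding.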

[6] = molecular target: Cellular tumor antigen p53 (Homo sapiens) (UniProt P04637); assay: TOX21_p53_BLA_p4_ratio: Tox21 HCT-116 p53 Agonism Beta-lactamase Assay, Ratio, Phase 4 (AID 2283601)
Outline: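 HCT-116 p53 beta-lactamase reporter cells (4000/well) preincubated 5 h, then compound (217-fold dilution of DMSO stock) for 16 h at 37C. CCF4-AM substrate added 2 h at room temperature; 460/530 nm emission ratio fitted upward versus DMSO.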

[7] = molecular target: Cellular tumor antigen p53 (Homo sapiens) (UniProt P04637); assay: TOX21_p53_BLA_p5_ratio: Tox21 HCT-116 p53 Agonism Beta-lactamase Assay, Ratio, Phase 5 (AID 2283599)
Outline: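 HCT-116 p53-bla cells (4000/well) plated 5 h, dosed with compound (217-fold DMSO dilution) for 16 h at 37 C; CCF4-AM substrate 2 h at room temperature. Activity is the 460/530 nm emission ratio (405 nm excitation), fitted in gain-of-signal direction versus DMSO.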

[8] = TOX21_p53_BLA_p4_viability: Viability Assessment in the Tox21 HCT-116 p53 Agonism Beta-lactamase Assay, Phase 4 (AID 2283597);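 note: hits lower the luminescence signal meaning cytotoxicity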
Outline: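 Following a 16 h exposure at 37C, the treated HCT116 wells were first read for the FRET ratio. They were then lysed with CellTiter-Glo, and ATP luminescence was recorded after 30 min at room temperature.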

[9] = CCTE_Harrill_HTTr_Viability_MCF7: CCTE's 6-hour Cell Viability Assessment for the High-Throughput Transcriptomics (HTTr) Platform, in MCF-7 cells cultured in DMEM + 10% fetal bovine serum, Harrill Lab (AID 2284010; active = hit-call score of the fitted dose curve at least 0.9, where 1 is the maximum; inactive = score below 0.9)
Outline: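 MCF-7 cells in DMEM + 10% FBS, 384-well, exposed 6 h to an eight-point dilution series. Membrane integrity scored by high-content imaging of propidium iodide exclusion; bidirectional fit versus DMSO.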

[10] = CCTE_Harrill_HTTr_Apoptosis_MCF7: CCTE's 6-hour Apoptosis Assessment for the High-Throughput Transcriptomics (HTTr) Platform, in MCF-7 cells cultured in DMEM + 10% fetal bovine serum, Harrill Lab (AID 2284011; active = hit-call score of the fitted dose curve at least 0.9, where 1 is the maximum; inactive = score below 0.9)
Outline: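 High-content imaging of CellEvent Caspase 3/7 Green signal follows a six-hour exposure, with eight concentrations per chemical. MCF-7 cells grown in DMEM plus 10% fetal bovine serum; activity fitted in both directions against DMSO.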

PGR (gene 5241) = PGR (gene 5241) (UniProt P06401); assay: TOX21_PR_BLA_Followup_Antagonist_ratio: Tox21 HEK293 Progesterone Receptor (PR) Antagonism Beta-lactamase Follow-Up Assay, Ratio (AID 2283934)
Sequence of PGR (gene 5241) (P06401 whole entry, looked up): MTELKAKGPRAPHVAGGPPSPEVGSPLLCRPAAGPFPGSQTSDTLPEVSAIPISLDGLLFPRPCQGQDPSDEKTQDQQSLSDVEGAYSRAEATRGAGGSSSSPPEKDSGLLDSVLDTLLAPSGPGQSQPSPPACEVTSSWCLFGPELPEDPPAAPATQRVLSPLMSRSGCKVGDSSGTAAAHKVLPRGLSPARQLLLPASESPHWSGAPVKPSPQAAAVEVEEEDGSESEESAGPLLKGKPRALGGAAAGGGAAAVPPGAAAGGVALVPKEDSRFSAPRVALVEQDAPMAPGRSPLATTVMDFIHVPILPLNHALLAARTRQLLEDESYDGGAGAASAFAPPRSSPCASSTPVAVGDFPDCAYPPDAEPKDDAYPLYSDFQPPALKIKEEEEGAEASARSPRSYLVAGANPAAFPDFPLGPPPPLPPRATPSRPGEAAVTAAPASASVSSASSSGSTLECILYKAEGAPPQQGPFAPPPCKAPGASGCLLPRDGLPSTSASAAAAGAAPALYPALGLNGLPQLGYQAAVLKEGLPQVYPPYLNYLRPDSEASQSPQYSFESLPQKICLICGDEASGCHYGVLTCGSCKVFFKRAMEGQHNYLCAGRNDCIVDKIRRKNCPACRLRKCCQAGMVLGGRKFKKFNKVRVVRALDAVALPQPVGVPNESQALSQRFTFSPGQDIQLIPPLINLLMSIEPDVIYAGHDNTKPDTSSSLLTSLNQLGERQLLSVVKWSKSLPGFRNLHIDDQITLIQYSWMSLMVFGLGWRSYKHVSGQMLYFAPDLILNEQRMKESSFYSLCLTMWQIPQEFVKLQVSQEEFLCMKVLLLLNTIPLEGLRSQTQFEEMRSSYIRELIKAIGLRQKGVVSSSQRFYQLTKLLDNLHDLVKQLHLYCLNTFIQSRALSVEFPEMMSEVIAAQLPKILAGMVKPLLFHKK
Outline: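 PR-UAS-bla HEK293T cells, 3,000/well in 2% charcoal-stripped FBS, given compound plus 1nM R5020 agonist for 16 hr at 37C. Beta-lactamase FRET substrate 2 hours, ratio cleaved/uncleaved fluorescence; viability by CellTiter-Glo in same wells.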

[11] = TOX21_PR_BLA_Followup_Agonist_viability: Viability Assessment in the Tox21 HEK293 Progesterone Receptor (PR) Agonism Beta-lactamase Follow-Up Assay (AID 2283935);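 note: signal loss means lower viability so actives are cytotoxic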
Outline: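 PR-UAS-bla HEK293T cells in 2% charcoal-stripped FBS medium, plated 6 hr before compound addition, exposed 16 hr at 37C. Viability read by CellTiter-Glo ATP luminescence after 30 min at room temperature, in the same wells as the beta-lactamase readout.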

[12] = TOX21_PR_LUC_Followup_Agonist_viability: Viability Assessment in the Tox21 HEK293 Progesterone Receptor (PR) Agonism Luciferase Follow-Up Assay (AID 2283941);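 note: loss of signal means cytotoxicity so actives lower viability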
Outline: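 HEK293-PR-A-luc cells, kept in 10% charcoal-stripped FBS medium, were treated with compounds for 16 h at 37C. Viability read as cellular ATP by luciferase-coupled luminescence; loss of signal indicates cytotoxicity.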

Measured: AC50

O=NN1CCNCC1
inactive: [1] | [2] | [3] | [4] | [5] | [6]

Nc1ccc(Cc2ccc(N)c(Cl)c2)cc1Cl
inactive: [1] | [7] | [5] | [6]
active: [2] 68.5 µM | [3] 77.1 µM | [4] 71.5 µM

COC(=O)[C@@H](N)CCCN/C(N)=N/[N+](=O)[O-]
inactive: [1] | [2] | [3] | [4] | [7] | [6]

N#CC(C#N)=C(C#N)C#N
inactive: [1] | [2] | [3] | [4] | [5]

CCOP(=S)(OCC)SC(CCl)N1C(=O)c2ccccc2C1=O (centres undefined)
inactive: [1] | [2] | [3] | [4] | [7] | [5] | [6]

ClC(Cl)(Cl)Cl
inactive: [1] | [2] | [3] | [8] | [7] | [6]

COC(=O)C(C)N(C(=O)c1ccco1)c1c(C)cccc1C (centres undefined)
inactive: [1] | [2] | [3] | [8] | [7]

Cc1nnc2n1-c1ccc(Cl)cc1C(c1ccccc1Cl)=NC2
inactive: [1] | [2] | [3] | [8] | [5]

II
inactive: [1] | [2] | [3] | [8] | [7] | [6] | [9] | [10]

CCCCN=C=O
inactive: [1] | [2] | [3] | [8] | [6]

CC[C@H]1[C@@H]2C[C@H]3[C@@H]4N(C)c5ccccc5[C@]45C[C@@H](C2C5O)N3[C@@H]1O (some centres undefined)
inactive: [1] | [2] | [3] | [8] | [5] | [6]

COc1cc(C[C@@H](C)N)c(OC)cc1Br
inactive: [1] | [2] | [3] | [8] | [5]

FC(F)OC(F)(F)C(F)Cl (centres undefined)
inactive: [1] | [2] | [3] | [4] | [6]

C[C@]12CC[C@H]3[C@@H](CCC4=CC(=O)CC[C@@H]43)[C@@H]1CC[C@@H]2O
inactive: [1] | [2] | [3] | [8] | [7] | PGR (gene 5241) | [11] | [12]

c1ccccc1
inactive: [1] | [2] | [3] | [4] | [6]
